# Bioassay records: PubChem, several laboratories
# MazF activator: activators of E. coli MazEF toxin-antitoxin RNase, primary screen, biochemical, fluorescence, uHTS; FAM/BHQ RNA-DNA oligo cleavage fluorescence, 5 h; Endoribonuclease toxin MazF (Escherichia coli (strain K12)), P0AE70; AID 504720, 2011; activation, % at 20 µM; 0.32% of 350,000 active; in the data active means activation above about 50%
# Target sequence (P0AE70 whole entry, looked up): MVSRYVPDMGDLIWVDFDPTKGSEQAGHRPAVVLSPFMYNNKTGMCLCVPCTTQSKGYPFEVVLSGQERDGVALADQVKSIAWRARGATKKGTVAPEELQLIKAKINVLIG
# Bead autofluor: compound fluorescence in toxin protease inhibitor counterscreen. compound autofluorescence counterscreen, microsphere flow cytometry; active compounds read high. fluorescence intensity (concentration not given with the values). 3.1% of 360,000 active. AID 624483; in the data active means fluorescence intensity above about 16000; inconclusive means no clear call, values can overlap the other calls
# BoNT A protease: BoNT/A light chain protease inhibitors, primary screen, biochemical, flow cytometry, MLPCN library; Botulinum neurotoxin type A light chain protease (Clostridium botulinum A str. ATCC 3502); multiplex microsphere protease substrate cleavage; inhibition, % at 10 µM; 0.17% of 360,000 active; AID 588499, 2011; further: plate controls were buffer without enzyme for full effect and enzyme alone for no effect
# Anthrax LF prot: Bacillus anthracis LF protease inhibitors, primary screen, biochemical, multiplex microsphere, MLPCN library; Lethal factor (Bacillus anthracis), P15917; multiplex microsphere protease cleavage assay; inhibition, % at 10 µM; 0.12% of 360,000 active; further: plate controls were buffer without enzyme for full effect and enzyme alone for no effect
# BoNT-F LC inh: BoNT/F light chain protease inhibitors, primary screen, biochemical, flow cytometry, MLPCN library | 0.22% of 360,000 active | AID 588497, 2011 | Multiplex microsphere protease cleavage assay | inhibition, % at 10 µM; in the data active means inhibition above about 35%, passing the limit was not always enough; inconclusive means no clear call, values can overlap the other calls; further: plate controls were buffer without enzyme for full effect and enzyme alone for no effect
# The depositor's hits bear a star; ? = inconclusive; / = no result given; + = active, no number; ! = not confirmed by another sample. Compounds with a hit are over-represented: about 3.6% of the library has one in this group of screens. Unless noted, no stated cut-off is given here; in the data, active means inhibition above about 30%; inconclusive means no clear call, values can overlap the other calls; inactive means below that.
SMILES,MazF activator,Bead autofluor,BoNT A protease,Anthrax LF prot,BoNT-F LC inh
COc1ccc(N2C(C(C)=O)=NN(c3ccccc3)C2c2cccs2)cc1 (stereo not given),/,2649,4,2,0
CCCN(CCC)C1Sc2ccc(C(=O)OC)cc2NC1=O (stereo not given),2,19484*,1,-1,1
CCOC(=O)c1cccc(NC(=O)Cn2cnc3c2c(=O)n(C)c(=O)n3C)c1,2,20236*,?,0,-3
COC(=O)c1ccc(NC(=O)CSc2nc3ccccc3c(=O)[nH]2)cc1,24,20547*,0,-1,0
O=C(NCc1ccccc1Cl)C1CCN(C(=O)c2ccco2)CC1,15,/,/,/,/
Cn1c(=O)cc(OCCCC(=O)NCCN2CCN(c3ccccc3F)CC2)c2ccccc21,16,5817,0,-3,-13
COc1ccccc1NC(=O)c1cc(Cl)ccc1NC(=O)c1ccco1,7,2849,0,-6,-16
CN(C(=S)NC(=O)C1(C)CC1(Cl)Cl)c1ccccc1 (stereo not given),14,23191*,0,1,-4
COc1ccc(NC(=O)CC2C(=O)N(CCc3ccccc3)C(=S)N2Cc2cccnc2)cc1 (stereo not given),1,20810*,-3,0,-6
COc1ccc(Cc2c(-c3ccccc3)nc3cc(C)c(Br)c(C)n23)c(C)c1,/,6172,0,0,-13
Cc1ccc([C@H]2C[C@H](O)[C@@H](n3cc(COC(=O)c4ccccc4)nn3)CN2Cc2cccs2)cc1,-3,3589,0,-8,-5
O=[N+]([O-])c1c(NCCO)cc(N2CCCCCC2)c2nonc12,6,3454,-4,100*,?
Cc1nc(Nc2nc(CSc3ccc(Cl)cc3)cc(=O)[nH]2)nc2ccccc12,-16,2644,-1,-1,-14
N#CC(c1ccccn1)(c1ncc(C(F)(F)F)cc1Cl)N1CCOCC1 (stereo not given),4,22287*,?,-7,1
Cc1ccc(C(CC(=O)N2CCCC2)c2ccccc2)c(O)c1 (stereo not given),0,4003,-5,-13,-8
O=C(COC(=O)C1=COCCO1)Nc1ccc([N+](=O)[O-])cc1C(F)(F)F,6,6451,3,7,2
CCOc1ccccc1NC(=O)N1CCC(c2nc3ccccc3[nH]2)CC1,7,21924*,?,2,5
O=C(Cc1ccc(NC(=O)C2CCN(C(=O)C3CCCCC3)CC2)cc1)Nc1ccc(C(=O)N2CCOCC2)cc1,2,2670,1,6,2
COC(=O)CCN1CCc2cc(N=Nc3ccc([N+](=O)[O-])cc3)ccc21,0,6357,0,-1,-6
Cn1nc(C(F)(F)F)c(C(=O)Nc2ccc(Cl)cc2)c1Cl,4,?,?,2,-5
O=C(/C=C/[C@H]1O[C@@H](n2cnc3c(NC(=O)c4ccccc4)ncnc32)[C@H](O)[C@@H]1O)NCC1CCCO1 (stereo not given in full),/,4187,-1,-2,6
Cc1nc(NC(=O)c2ccc(Br)s2)sc1C(=O)N(C)C,0,16535*,?,1,-2
O=C(O)CNC(=O)c1ccccc1NC(=O)c1ccco1,0,22742*,-1,-1,-2
Cc1cccc(NC(=O)c2ncn3c2C(=O)N(C)CC3)c1,9,3761,0,-1,-8
CC1Cc2ccccc2N1C(=O)CN1CCCCC1 (stereo not given),2,3845,1,-7,-17
SMILES,MazF activator,Bead autofluor,BoNT A protease,Anthrax LF prot,BoNT-F LC inh
Cc1cccc(-c2nnc(SCC(=O)C(C)(C)C)n2C)c1,9,5836,0,-6,-9
CCOC(=O)c1nc2c(ccc3ccccc32)cc1C,1,5548,0,-8,-2
Cc1oc2c(C)c(O)ccc2c(=O)c1-c1ccc2ccccc2n1,16,19935*,2,1,2
O=C(c1cc(-c2ccc(Cl)c(Cl)c2)on1)N1CCOCC1,4,6176,0,0,0
COc1ccc(-c2ccc3c(=O)cc(-c4ccsc4)oc3c2)cn1,70*,3346,0,4,6
O=c1c2cc([N+](=O)[O-])ccc2sn1-c1ccccc1,-19,3770,11,3,-2
CCc1c(C(=O)Nc2ccncc2)csc1C,-2,23043*,-1,-7,-2
O=C(N1CCOCC1)N1CCN(C(c2ccccc2)c2ccccc2)CC1,-3,21654*,1,-5,1
O=C(Nc1ccccc1)c1cc(C2CCCN(C(=O)c3ccc4c(c3)CCO4)C2)on1 (stereo not given),/,3817,0,1,-5
CCOC(=O)c1c(CSCc2ccccc2)oc2ccc(O)c(CN(C)C)c12,20,3498,0,-4,-13
CC(O)CNc1nc2c(c(=O)n(Cc3ccccc3)c(=O)n2C)n1C (stereo not given),5,3828,-4,-21,11
CC(C)N(Cc1ccccc1)C(=O)CN1C(=O)c2ccccc2C1=O,20,4105,0,-10,7
Cc1csc(NC(=O)CSC2=NS(=O)(=O)c3ccccc3N2)n1,0,/,/,/,/
Cc1cc(C)n(-c2nc3ccccc3c(=O)n2OCc2ccc(Cl)cc2)n1,-1,22331*,?,-2,-3
O=C(OCc1ccccc1F)c1ccc2c(c1)-c1ccccc1C2=O,1,19102*,3,2,0
COc1ccc([C@@H]2[C@@H]3C(=O)N(C(C)(C)C)C(=O)[C@@H]3[C@]3(C)C(=O)N(c4cccc(Cl)c4)C(=O)N23)cc1,0,3898,-1,5,2
N#C/C(=C/C1=C(N2CCOCC2)C(=C/c2cccc([N+](=O)[O-])c2)/CC1)C(=O)Nc1ccccc1F,636*,4429,4,11,-4
CCN1CCN(CCNC(=O)CCCCCn2c(=O)[nH]c3cc(C(=O)OC)ccc3c2=O)CC1,0,23054*,-2,-2,-3
C#CCOCCOCCOCCNc1nc(N2CCN(C(=O)CCCCCCCCCCNC(=O)Cn3cc(CCCCCN)nn3)CC2)nc(N2CCN(C(=O)CCCCCCCCCCNC(=O)[C@H]([C@@H](C)CC)n3cc(CCCCCN)nn3)CC2)n1,-18,4705,-1,-17,-59
O=C(NCc1cccs1)c1noc2c1CCCC2,2,11822,-2,-4,-4
CC(C)CN(C(=O)COC(=O)Cc1n[nH]c(=O)c2ccccc12)C1CCS(=O)(=O)C1 (stereo not given),6,21604*,?,0,1
Cc1ccsc1CNCc1cc(Cl)ccc1O,1,2849,0,-7,-18
CC1(NC(=O)Cc2ccc(Cl)c(Cl)c2)CCS(=O)(=O)C1 (stereo not given),7,4504,0,5,1
CCCCNC(=O)COC(=O)c1ccc(NS(=O)(=O)c2ccc3c(c2)OCCO3)cc1,-10,21536*,-6,1,-7
CCN(CC)S(=O)(=O)c1cccc(NC(=O)C2SC(=Nc3ccc(C)cc3C)C(C(=O)NCC3CCCO3)=C2N)c1 (stereo not given),-8,23589*,0,-1,-5
Cc1ccc(C)c(NC(=O)CSc2nnc(CCCCCNC(=O)OC(C)(C)C)o2)c1,-3,26977*,-8,-2,-15
Fc1cccc(CO/N=C/c2c(-c3ccccc3)nc3ccc(Cl)cn23)c1,-13,16783*,-1,0,-4
COc1ccc(C(=O)CN2CCN(CCN3C(=O)c4cccc5cccc(c45)C3=O)CC2)cc1,8,4804,0,3,2
